Test systems include HCT-15 colon; HT29 colon; SNB-75 CNS; SNB-19 CNS; U251 CNS; PC-3 prostate; SK-MEL-5 melanoma; UACC-62 melanoma; LOX IMVI melanoma; SK-MEL-28 melanoma; SK-MEL-2 melanoma; EKVX NSCLC; SN12C renal; UO-31 renal; TK-10 renal; ACHN renal; CAKI-1 renal; A498 renal; CCRF-CEM leukemia; MOLT-4 leukemia.
Assay in all cases: NCI-60 one-dose screen, 48 h (100 = growth as untreated, 0 = no growth, -100 = all killed)
Holding throughout (conditions): 10 µM unless noted

Compounds without any hit were thinned out: in the full panel of roughly 83,000, 20% have a hit.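 Plates (96-well) were seeded with cells, treated with compound at one concentration, and incubated for 48 hours before percent growth was determined.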 Values without a mark were called inactive. Active and inactive are the calls of the source. How the source made its calls: active means growth percent below 10; inactive means the rest.

Regarding `N#Cc1c(-c2ccccc2)cc(-c2ccc(Nc3nc(Nc4ccc(Cl)cc4)nc(Nc4ccc(Cl)cc4)n3)cc2)nc1N`, the growth in the assay with HCT-15 colon is -38.3% (active); with HT29 colon, 9.85% (active); in the assay on SNB-75 CNS, 66%; with SNB-19 CNS, 100%; with U251 CNS, -35.4% (active); in the assay with PC-3 prostate it was 20.7%. For the same compound, the growth with SK-MEL-5 melanoma is -13.8% (active); with UACC-62 melanoma, 54.5%; in the assay on LOX IMVI melanoma, -88.7% (active); with SK-MEL-28 melanoma, -80.9% (active); in the assay on SK-MEL-2 melanoma, 34%; in the assay with EKVX NSCLC, 9.99% (active). Further, the growth was 50.2% in the assay with SN12C renal; -82.4% (active) with UO-31 renal; -60.1% (active) in the assay on TK-10 renal; -32.5% (active) with ACHN renal; 20.1% in the assay with CAKI-1 renal; 81.8% in the assay with A498 renal. The growth was 4.06% (active) in the assay with CCRF-CEM leukemia and 4.72% (active) in the assay with MOLT-4 leukemia.
Take `O=C(Nc1nc2ccc(C(=O)N3CCN(/C=C/c4ccccc4)CC3)cc2s1)c1ccc(NCCc2ccccc2)c([N+](=O)[O-])c1`: the growth with HCT-15 colon was 22.4%; in the assay with HT29 colon, 5.52% (active); in the assay on SNB-75 CNS, 79%; in the assay on SNB-19 CNS it was 70.2%; in the assay with U251 CNS it was 42.3%; in the assay with PC-3 prostate, 45%. For the same compound, the growth in the assay on SK-MEL-5 melanoma was 15%; with UACC-62 melanoma, 58.3%; with LOX IMVI melanoma, 47.4%; in the assay on SK-MEL-28 melanoma it was 76%; in the assay on SK-MEL-2 melanoma, 87.6%; in the assay with EKVX NSCLC, 50.6%. Also, the growth was 61.3% in the assay with SN12C renal; 37.8% in the assay with UO-31 renal; 87.7% in the assay with TK-10 renal; 80.9% in the assay on ACHN renal; 50.6% in the assay on CAKI-1 renal; 48.3% in the assay with A498 renal. For the same compound, the figures for the growth with CCRF-CEM leukemia and with MOLT-4 leukemia were 22.8% and 27.4%, respectively.
Turning to `COC(=O)CC[C@@H]1O[C@@H](c2cccc(C(F)(F)F)c2)[C@@H](O)[C@H]1O`, the growth in the assay with HCT-15 colon was 101%; in the assay with HT29 colon it was 97.8%; in the assay on SNB-75 CNS, 92.5%; in the assay with SNB-19 CNS, 107%; in the assay on U251 CNS, 102%; with PC-3 prostate, 97.8%. Also, the growth was 98% in the assay on SK-MEL-5 melanoma; 104% with UACC-62 melanoma; 97.4% in the assay on LOX IMVI melanoma; 105% in the assay with SK-MEL-28 melanoma; 103% in the assay with SK-MEL-2 melanoma; 97.7% in the assay on EKVX NSCLC. The growth with SN12C renal was 106%; in the assay on UO-31 renal, 92.9%; with TK-10 renal it was 98.9%; in the assay on ACHN renal, 103%; with CAKI-1 renal, 94%; with A498 renal, 106%. Moreover, the growth with CCRF-CEM leukemia is 109%; in the assay on MOLT-4 leukemia, 104%.
`CS(=O)(=O)Nc1cc(-c2ccc3ncnc(Nc4ccc5c(cnn5Cc5cccc(F)c5)c4)c3c2)cnc1Cl`: the growth in the assay with HCT-15 colon was 46.9%; in the assay on HT29 colon it was 5.83% (active); in the assay with SNB-75 CNS, -13.9% (active); in the assay with SNB-19 CNS, 22.2%; in the assay on U251 CNS, 9.46% (active); in the assay on PC-3 prostate it was 10.9%. In addition, the growth in the assay on SK-MEL-5 melanoma is -68.3% (active); in the assay with UACC-62 melanoma, -8.95% (active); in the assay on LOX IMVI melanoma, -44.8% (active); with SK-MEL-28 melanoma, -12.6% (active); in the assay with SK-MEL-2 melanoma, -42% (active); in the assay with EKVX NSCLC, 4.57% (active). Also, the growth in the assay with SN12C renal is 3.84% (active); in the assay on UO-31 renal, 15.7%; with TK-10 renal, -15.9% (active); with ACHN renal, 18.4%; in the assay on CAKI-1 renal, -27.9% (active); with A498 renal, -48.7% (active). For the same compound, the growth in the assay on CCRF-CEM leukemia is 12.7%; with MOLT-4 leukemia it was -10% (active).
`CC(=O)N1N=C(c2ccc(C(F)(F)F)c(F)c2)CC1c1[nH]c(C)c(C(=O)NCC(F)(F)F)c1C` (stereo not given): the growth was 95.3% in the assay on HCT-15 colon; 78.5% in the assay on HT29 colon; -8.37% (active) in the assay on SNB-75 CNS; 47.9% in the assay on SNB-19 CNS; 78.8% in the assay with U251 CNS; 70.8% in the assay with PC-3 prostate. For the same compound, the growth in the assay with SK-MEL-5 melanoma was 81.7%; in the assay with UACC-62 melanoma it was 87.7%; in the assay with LOX IMVI melanoma, 71.5%; in the assay with SK-MEL-28 melanoma, 69.8%; in the assay with SK-MEL-2 melanoma it was 106%; in the assay with EKVX NSCLC it was 88.4%. The growth with SN12C renal is 50.1%; with UO-31 renal, 26%; in the assay with TK-10 renal it was 68.5%; with ACHN renal, 18.7%; in the assay with CAKI-1 renal, 58.7%; in the assay with A498 renal, 54.9%. For the same compound, the growth was 90% in the assay on CCRF-CEM leukemia and 82.6% in the assay on MOLT-4 leukemia.
Regarding `N=C(N)c1ccc(-c2ccc(-c3ccc(Cl)c(Cl)c3)s2)nc1`, the growth in the assay on HCT-15 colon is -71.9% (active); with HT29 colon it was 5.19% (active); in the assay on SNB-75 CNS, 84.8%; in the assay with SNB-19 CNS, 11.7%; in the assay with U251 CNS it was -55.7% (active); in the assay on PC-3 prostate, -16.9% (active). Besides, the growth with SK-MEL-5 melanoma was 91.3%; with UACC-62 melanoma, 81%; in the assay with LOX IMVI melanoma it was -88.6% (active); with SK-MEL-28 melanoma, 107%; in the assay on SK-MEL-2 melanoma it was 102%; in the assay on EKVX NSCLC, 62.8%. Also, the growth in the assay on SN12C renal is 36.6%; in the assay on UO-31 renal it was 32.7%; with TK-10 renal, 112%; in the assay on ACHN renal, -62.8% (active); in the assay on CAKI-1 renal, -60.1% (active); in the assay with A498 renal it was 90.7%. For the same compound, the growth is -1.55% (active) in the assay with CCRF-CEM leukemia and -26.3% (active) with MOLT-4 leukemia.
Take `COCCn1cc(-c2nc(-c3cc4cccnc4[nH]3)cs2)c2cc(OC)ccc21`: the growth with HCT-15 colon is 20.3%; in the assay with HT29 colon, 30.9%; in the assay with SNB-75 CNS, 9.81% (active); in the assay with SNB-19 CNS, 61.6%; in the assay on U251 CNS, 32.8%; in the assay with PC-3 prostate it was 10.4%. Also, the growth was 39.1% in the assay on SK-MEL-5 melanoma; 49.8% in the assay with UACC-62 melanoma; 33.2% in the assay on LOX IMVI melanoma; 62.8% in the assay with SK-MEL-28 melanoma; 37.8% with SK-MEL-2 melanoma; 16.9% with EKVX NSCLC. In addition, the growth in the assay on SN12C renal is 48.5%; in the assay on UO-31 renal, 10.9%; in the assay with TK-10 renal, -4.75% (active); with ACHN renal, 22.4%; in the assay with CAKI-1 renal it was 34.4%; in the assay on A498 renal, -0.329% (active). For the same compound, the growth was 12.4% with CCRF-CEM leukemia and 26.6% with MOLT-4 leukemia.

For the origin of these results see PubChem BioAssay (NCI).
